aSyn UTR act: Activators working through SNCA 5'UTR binding (MLPCN); alpha-synuclein 5'UTR reporter, activators screen; activity score, % (tested at 7.5 µM), hits read low; hit rate 7.1% among 300,000; in the data active = activity score below about -60%
Hits are given with their value. The list is a sample of the results.

`CC(C)c1ccc(N(C(=O)c2ccco2)C(C(=O)NC2CCCC2)c2ccncc2)cc1` (stereo not given) gave aSyn UTR act -150.
Screening CCOC(=O)c1ccc(Nc2ncnc3nc[nH]c23)cc1 returned aSyn UTR act -73.1.
For C/C(=N/NC(=O)c1ccc2c(c1)OCO2)c1ccc(Br)s1 the results were aSyn UTR act -89.
O=C(Nc1ccc2ncccc2c1)c1cccc(Br)c1 was read as aSyn UTR act -375.
Screening CC(=O)Nc1ccccc1C(=O)C(=O)Nc1ccc(F)c(Cl)c1 returned aSyn UTR act -123.
`CCOC(=O)c1ccc(Nc2nnc(C)c3ccccc23)cc1` gave aSyn UTR act -104.
Cc1nc(/N=C\N(C)C)sc1C(=O)Nc1ccccc1 was read as aSyn UTR act -79.
For CN(C)CC(CCC(CN(C)C)C(O)(c1ccccc1)c1ccccc1)C(O)(c1ccccc1)c1ccccc1 (stereo not given) the results were aSyn UTR act inactive.
`O=C(CSc1ccccc1)Nc1ccc(N2CCOCC2)cc1` gave aSyn UTR act -116.1.
CC(=O)c1cccc(NS(=O)(=O)c2ccc3c(c2)N(C(C)=O)CCO3)c1 was read as aSyn UTR act -70.
For Cn1c(C(=O)Nc2ccc3c(c2)OCCO3)cc2sccc21 the results were aSyn UTR act -86.6.
For Cc1ccc(NC(=O)/C(C#N)=C/c2ccc(C)s2)c(C)c1 the results were aSyn UTR act -92.2.
Screening Cc1ccc(-n2nc(C)c3c2OC(N)=C(C#N)C3c2cccs2)cc1 (stereo not given) returned aSyn UTR act -91.
Cn1c(C(=O)NCCc2c[nH]c3ccccc23)cc2sccc21 was read as aSyn UTR act -237.
For Cn1c(NC(=O)CCc2ccccc2)cc(=O)n(C)c1=O the results were aSyn UTR act -186.
Cc1ccc(NC(=O)c2ccco2)cc1C was read as aSyn UTR act -102.9.
C/C=C(\C)c1nnc(NC(=O)c2ccco2)s1 was read as aSyn UTR act -78.
For COc1ccc(-c2nnn(Cc3ccccc3)n2)cc1 the results were aSyn UTR act -167.5.
O=C(CNC(=O)c1ccco1)Nc1ccc(Br)cc1 was read as aSyn UTR act -141.6.
`O=C(NCc1ccccc1Cl)c1cc2ccccc2oc1=O` gave aSyn UTR act -144.3.
COc1ccc2cc(C(N)=O)c(=Nc3ccc(C)cc3)oc2c1 was read as aSyn UTR act -62.
CC(=O)c1ccc(Nc2ccc([N+](=O)[O-])c3nonc23)cc1 was read as aSyn UTR act -104.
Cc1ccc(NC(=O)c2c(C(F)(F)F)nn(C)c2SCc2cccc(C(F)(F)F)c2)cc1C was read as aSyn UTR act -102.4.
`C=Cc1cccc(NC(=O)COc2ccccc2)c1` gave aSyn UTR act -106.9.
For COc1ccc(NC(=O)c2c(Cl)nc3ccccn23)cc1 the results were aSyn UTR act -142.4.
Nc1cccc(C(=O)OCC(=O)c2ccccc2)c1 was read as aSyn UTR act -85.6.
For CCC(=O)Nc1nc2cc(OC)ccc2s1 the results were aSyn UTR act -107.
Cc1cccc(NC(=S)NNC(=O)c2sccc2C)c1 was read as aSyn UTR act -134.
`O=S(=O)(Nc1cccc(-c2ccc(N3CCCCCC3)nn2)c1)c1ccc(C(F)(F)F)cc1` gave aSyn UTR act -87.7.
For O=C(CSc1n[nH]c(-c2ccccn2)n1)Nc1ccccc1 the results were aSyn UTR act inactive.
O=C(Oc1ccc(NC2=C(Cl)C(=O)c3ccccc3C2=O)cc1)c1ccc([N+](=O)[O-])cc1 was read as aSyn UTR act -109.
Screening COc1ccc2c(c1)sc(N)[n+]2Cc1cc(C)cc2cccnc12 returned aSyn UTR act inactive.
O=C(Cc1ccccc1F)Nc1ccc2c(c1)CCC2 was read as aSyn UTR act -169.3.
For CCN(CC)S(=O)(=O)c1cccc(-c2cn3cc(C)ccc3n2)c1 the results were aSyn UTR act -77.6.
Screening O=C(Cc1cccs1)NCc1ccc(Cl)cc1Cl returned aSyn UTR act -155.
Screening CC(C)(C)C(=O)Nc1sc(-c2ccccc2)cc1C(=O)O returned aSyn UTR act -87.0.
`Cc1nc(SCCC(=O)O)c2cc(-c3ccccc3)sc2n1` gave aSyn UTR act inactive.
O=C(NCCCO)c1cc2c(cn1)[nH]c1ccccc12 was read as aSyn UTR act -103.6.
For CCc1cc(C(=O)Nc2ccc(C)cc2Br)cs1 the results were aSyn UTR act -255.
`NS(=O)(=O)c1ccc2nc(NC(=O)Nc3ccc(F)cc3)sc2c1` gave aSyn UTR act -98.
For CCc1ccc(N2C(=O)Cc3c2nc(N)c(C#N)c3N)cc1 the results were aSyn UTR act -160.
C=CCc1cccc2cc(C(=O)Nc3ccc(F)cc3)c(=O)oc12 was read as aSyn UTR act -128.
COc1ccc(-c2cc3nc(C)cc(C)n3n2)cc1 was read as aSyn UTR act -183.
CCOC(=O)c1c(C)[nH]c(N=Nc2ccccc2)c1C was read as aSyn UTR act -142.8.
For CC(=O)NCc1ccc(C(=O)CCl)s1 the results were aSyn UTR act -64.3.
For CN(C)c1ccc(NC(=O)Nc2ccc3c(c2)nnn3C)cc1 the results were aSyn UTR act -109.
For COc1ccccc1CCC(=O)Nc1nc2ccccc2[nH]1 the results were aSyn UTR act -223.
Screening Cc1ccc(C)c(OCC(=O)Nc2c[nH]c(=O)[nH]c2=O)c1 returned aSyn UTR act inactive.

Source: PubChem BioAssay
